From PubChem BioAssay (NCI)
“And” between values parts separate entries of the source, which are not always exact repeats. Identical values can stand only once. Compounds without any hit were thinned out: in the full panel of roughly 83,000, 20% have a hit.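 Interpretation: 100, growth as untreated; towards 0, rising growth inhibition; 0, no net growth; 0 to -100, cell death. Compounds scoring below 10 were considered active.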 The source made the active and inactive calls. Where a SMILES comes first, the peptide text is derived from it. [ ]: non-standard residue; d: D form. ξ: configuration not given here. ξV = CC(C)C(N)C(=O)O

Tested on: SN12C renal
Assay: NCI-60 one-dose screen, 48 h (100 = growth as untreated, 0 = no growth, -100 = all killed)
Settings: 0.0025 µM
Procedure: Growth inhibition of the SN12C human tumor cell line is measured as a screen for anti-cancer activity. Cells are grown in 96 well plates and exposed to the test compound for 48 hours. Compounds are tested at a single concentration, which is 10^-5 M for most compounds. The reported endpoint is percent growth (GI% or GIPRCNT), where numbers from 0 - 100% represent growth inhibition, and numbers from -100% - 0 represent cell death. For example, a value of 40 represents 60% growth inhibition. A value of 0 means no net growth occurred over the course of the experiment. A value of -40 indicates 40% of cells at the beginning of the experiment died by the end of the experiment. A value of -100 means all cells are dead at the end of the experiment.
NCI-60 Human Tumor Cell Lines Screen was performed using the standard one-dose NCI protocol, which is described in more detail at https://dtp.cancer.gov/discovery_development/nci-60/default.htm.
Compounds with GIPRCNT values below 10 were considered active. Activity score was based on GIPRCNT using the following formula: […]
Score is 0 for GIPRCNT values of 100 or above, 50 for GIPRCNT values of 0, and 100 for GIPRCNT values of -100.

Row | Compound | growth
1 | COc1cccc2c1C(=O)c1c(O)c3c(c(O)c1C2=O)C[C@@](O)(C(=O)CO)C[C@@H]3OC1CC(N)C(O)C(C)O1 (stereo not given in full) | 104% (inactive)

Same assay, conditions: 1 µM

Row | Compound | growth
2 | COc1cccc2c1C(=O)c1c(O)c3c(c(O)c1C2=O)C[C@@](O)(C(=O)CO)C[C@@H]3OC1CC(N)C(O)C(C)O1 (stereo not given in full) | -4.11% (active)

Same assay, conditions: 2.5 µM

Row | Compound | growth
3 | COc1cccc2c1C(=O)c1c(O)c3c(c(O)c1C2=O)C[C@@](O)(C(=O)CO)C[C@@H]3OC1CC(N)C(O)C(C)O1 (stereo not given in full) | 2.46% (active)

Same assay, conditions: 10 µM

Row | Compound | growth
4 | NC(=O)SCC(=O)NNc1ccccc1 | 94.9% (inactive)
5 | Nc1ccc2cc3ccc(N)cc3nc2c1 | 86.2% (inactive) and 9.16% (active)
6 | Cc1cc(NS(=O)(=O)c2ccc(N=Nc3cc(N=Nc4ccc(S(=O)(=O)Nc5cc(C)nc(C)n5)cc4)c4c(NC(=O)C(Cl)Cl)cccc4c3OC(=O)C(Cl)Cl)cc2)nc(C)n1 (tested in a mixture with another compound) | 100% (inactive) and 101% (inactive)
7 | Cc1nc(N=C(N)N)nc2ccc3ccccc3c12 | -22.6% (active)
8 | CCCC1CCC(=C2C(=O)CCC2=O)O1 (stereo not given) | 90.5% (inactive) and 101% (inactive)
9 | CCCCCCCCCCCCCCCCCCOCC(COP(=O)([O-])OCC[N+](C)(C)C)OC (stereo not given) | 89.7% (inactive)
10 | COC(=O)C1C(O)C(C)C(O)C(C)C=C(C)C2=C3C(=C(C)C(=O)c4c(O)c(c(C)c(OC(C)=O)c43)NC(=O)C(C)=C/C=C\C(C)C(O)C(C)C1O)OCO2 (stereo not given) | 99.8% (inactive)
11 | COc1cccc2c1C(=O)c1c(O)c3c(c(O)c1C2=O)C[C@@](O)(C(=O)CO)C[C@@H]3OC1CC(N)C(O)C(C)O1 (stereo not given in full) | 12% (inactive)
12 | NNc1c2ccccc2nc2ccccc12 | 52.2% (inactive)
13 | OCC(O)C(O)C(O)C(/C=N/Nc1ccccc1)=N/Nc1ccccc1 (stereo not given) | 95.9% (inactive)
14 | COC(=O)C1=COC(C)C2C[n+]3ccc4c([nH]c5ccccc54)c3CC12 (stereo not given) | 95.9% (inactive) and 78.7% (inactive)
15 | CN(C)C(=S)SC(=S)N(C)C | 101% (inactive) and 103% (inactive)
16 | CC[N+](CC)=c1ccc2nc3c(cc(N)c4ccccc43)oc-2c1 | -40.8% (active)
17 | OC(CN1CCCC2CCCCC21)c1cc2ccccc2c2ccccc12 (stereo not given) | 49.7% (inactive)
18 | CS(=O)(=O)OC1CC(n2ccc(=O)[nH]c2=O)OC1COC(c1ccccc1)(c1ccccc1)c1ccccc1 (stereo not given) | 103% (inactive)
19 | CCN(CC)c1ccc(NC(C(=O)c2ccccc2)c2ccccc2)cc1 (stereo not given) | 1.65% (active)
20 | CCCCCCCCCCSC(=N)N | 60.9% (inactive)
21 | OCC1OC(n2cnc3c(=S)nc[nH]c32)C(O)C1O (stereo not given) | 95.1% (inactive) and 82.5% (inactive)
22 | CCN1/C(=C/C=C/C=C/c2sc3ccccc3[n+]2CC)Sc2ccccc21 | -20.7% (active)

Row | Compound | growth
23 | Nc1nc(=S)c2ncn(C3OC(CO)C(O)C3O)c2[nH]1 (stereo not given) | 107% (inactive) and 26% (inactive)
24 | Nc1c2ccccc2nc2ccccc12 | 12% (inactive) and 33.2% (inactive) and 33.5% (inactive)
25 | CCC(C)(C)c1cc(O)c(C(C)(C)CC)cc1O | 36.5% (inactive)
26 | CC(C)C(NC(=O)CN)C(=O)O (stereo not given) (H-Gly-[ξV]-OH) | 104% (inactive) and 100% (inactive)
27 | CSC1SCC2C(=O)N(C)C(C(C)C)C(=O)OCC(NC(=O)c3cnc4ccccc4n3)C(=O)NC(C)C(=O)N(C)C1C(=O)N(C)C(C(C)C)C(=O)OCC(NC(=O)c1cnc3ccccc3n1)C(=O)NC(C)C(=O)N2C (stereo not given) | 8.11% (active)
28 | NC1=C(Cl)C(=O)c2ccccc2C1=O | 62.5% (inactive)
29 | O=C1NC(=O)c2cc([N+](=O)[O-])ccc21 | 101% (inactive)
30 | O=C(/C=C/c1ccccn1)c1ccccc1 | 61.2% (inactive)
31 | CC(=O)OCC(OC(C)=O)C(OC(C)=O)C(OC(C)=O)C(OC(C)=O)C(/C=N/Nc1ccccc1)=N/Nc1ccccc1 (stereo not given) | 78.7% (inactive)
32 | Oc1ccc(N=Nc2ccccn2)c(O)c1 | 20.5% (inactive)
33 | O=C(O)COc1ccc(OCC(=O)O)cc1 | 2.58% (active)
34 | COc1cccc2c1C(=O)c1c(O)c3c(c(O)c1C2=O)C[C@@](O)(C(C)=O)C[C@@H]3OC1CC(N)C(O)C(C)O1 (stereo not given in full) | 8.87% (active)
35 | COc1c(O)cc2oc3cc(O)c(CC=C(C)C)c(O)c3c(=O)c2c1CC=C(C)C | 51.5% (inactive)
36 | Clc1ccc(/C=C/c2ccccn2)c(Cl)c1 | 94.4% (inactive)
37 | Cc1cc(O)c(C(C)C)cc1Cl | 104% (inactive)
38 | CC1=CC(C)=Nc2ccc(Cl)cc2N1 | 104% (inactive)
39 | O=C(C(=Cc1ccccc1)C(=O)c1ccccc1)c1ccccc1 | 78.6% (inactive) and 82.7% (inactive)
40 | O=C(/C=C/c1cccnc1)c1ccccc1 | 100% (inactive)
